Sampled rows, rich in hits. Any-hit rate of the full collection: about 3.6%.
mHTT-CaM PPI inh: mHTT-calmodulin interaction abrogation. AlphaScreen His-mHTT/GST-CaM binding, luminescence. 190,000 compounds, 3.6% hits. inhibition, % at 15 µM. AID 1671202
Pf apPOL block: Pf-apPOL DNA polymerase inhibition. Recombinant Pf-apPOL, molecular beacon fluorescence, 1.5 h. inhibition, % at 10 µM. 210,000 compounds, 0.25% hits. AID 1794808
Hits are given with their value. No stated cut-off is given here; in the data, active means inhibition above about 50%; inactive means the rest.

Results for COc1ccc(CCNC(=O)c2cnn3c(-c4ccccc4F)ccnc23)cc1OC ?
mHTT-CaM PPI inh: inactive; Pf apPOL block: inactive

Results for Cc1c(Cc2ccccc2)sc(NC(=O)CCc2ccccc2)c1C(N)=O ?
mHTT-CaM PPI inh: 51.9; Pf apPOL block: inactive

How did CSc1ccccc1N1C(=O)C2CC(C)=C(C)CC2C1=O (stereo not drawn) do in these assays?
mHTT-CaM PPI inh: inactive; Pf apPOL block: inactive

Results for COc1ccc(/C=C2/SC(N3CCCCC3)=NC2=O)c(OC)c1 ?
mHTT-CaM PPI inh: inactive; Pf apPOL block: inactive

How did CCOC(=O)ON1C(=O)c2ccccc2N2COc3ccccc3C12 (stereo not drawn) do in these assays?
mHTT-CaM PPI inh: 100

How did O=C(CNC(=O)C1CCCCC1)Nc1nc(-c2ccccc2)cs1 do in these assays?
mHTT-CaM PPI inh: inactive; Pf apPOL block: inactive

Results for O=C(/C=C/c1ccc(-c2ccccc2)o1)c1cccs1 ?
mHTT-CaM PPI inh: inactive; Pf apPOL block: inactive

How did CCOc1cc(/C=C(\C#N)c2nc3ccccc3s2)ccc1O do in these assays?
mHTT-CaM PPI inh: 56; Pf apPOL block: inactive

Results for CN(C)CC(C)(C)CNc1ccc(N2C(=O)C3C4C=CC(C4)C3C2=O)cc1[N+](=O)[O-] (stereo not drawn) ?
mHTT-CaM PPI inh: inactive; Pf apPOL block: inactive

Results for Cc1cc(C)c(O)c(N=Cc2cccc([N+](=O)[O-])c2O)c1 ?
mHTT-CaM PPI inh: inactive; Pf apPOL block: inactive

What do the screens show for `CC(C)c1noc(C2CCCN2Cc2ccccn2)n1` (stereo not drawn)?
mHTT-CaM PPI inh: 57; Pf apPOL block: inactive

Results for Cc1cccc(OCC(=O)N2CCC(c3ccncc3)CC2)c1 ?
mHTT-CaM PPI inh: inactive; Pf apPOL block: inactive

What do the screens show for `Cc1ccccc1NC(=O)c1ccc(-c2ccsc2)nc1`?
mHTT-CaM PPI inh: inactive; Pf apPOL block: 59

How did Cc1ccc(-n2nc3ccc(NC(=O)c4cccnc4Cl)cc3n2)cc1 do in these assays?
mHTT-CaM PPI inh: inactive; Pf apPOL block: inactive

How did COc1cc(-c2nc(NCc3ccc(F)cc3)c3ccccc3n2)cc(OC)c1OC do in these assays?
mHTT-CaM PPI inh: 88.0; Pf apPOL block: inactive

How did O=C1c2cccnc2C(=O)N1Cc1ccc(Cl)cc1 do in these assays?
mHTT-CaM PPI inh: inactive; Pf apPOL block: inactive

What do the screens show for `Cc1ccccc1C1C(C#N)=C(N)OC2=C1C(=O)CC(C)(C)C2` (stereo not drawn)?
mHTT-CaM PPI inh: inactive; Pf apPOL block: inactive

How did COc1ccccc1C(=O)Nc1cccc(Cl)c1C do in these assays?
mHTT-CaM PPI inh: inactive; Pf apPOL block: inactive

How did COc1cc(C=Nc2ccc(Nc3ccccc3)cc2)cc(OC)c1OC do in these assays?
mHTT-CaM PPI inh: 76; Pf apPOL block: inactive

What do the screens show for `O=S(=O)(NCC1(c2ccc(F)cc2)CC1)c1ccc2c(c1)OCCO2`?
mHTT-CaM PPI inh: inactive; Pf apPOL block: inactive

What do the screens show for `C=CCc1ccc(OCC(O)CN2CCN(c3ccccc3)CC2)c(OC)c1` (stereo not drawn)?
mHTT-CaM PPI inh: inactive; Pf apPOL block: inactive

Results for c1ccc(CCn2c(-c3ccccc3)csc2=Nc2ccccc2)cc1 ?
mHTT-CaM PPI inh: inactive

How did COc1cccc(CN2CCCC(c3n[nH]c(C4CC4)n3)C2)c1 (stereo not drawn) do in these assays?
mHTT-CaM PPI inh: inactive; Pf apPOL block: inactive

What do the screens show for `Cc1ccc(C2Oc3ccccc3C3=C2C(c2ccc(F)cc2)n2ncnc2N3)cc1` (stereo not drawn)?
mHTT-CaM PPI inh: inactive; Pf apPOL block: inactive

How did O=[N+]([O-])C(=C1SCCS1)C(=C(Cl)Cl)N1CCCCC1 do in these assays?
mHTT-CaM PPI inh: 70.0; Pf apPOL block: inactive

What do the screens show for `COc1ccc(C2CC(=O)Nc3n[nH]c(-c4ccccc4)c32)cc1OC` (stereo not drawn)?
mHTT-CaM PPI inh: inactive; Pf apPOL block: inactive

Results for Cc1ccc(-n2sc(=O)n(Cc3ccc(F)cc3)c2=O)cc1 ?
Pf apPOL block: inactive

What do the screens show for `CCOc1ccc(Nc2nc(-c3sc(NC(C)=O)nc3C)cs2)cc1`?
mHTT-CaM PPI inh: 64.2; Pf apPOL block: inactive

What do the screens show for `CC(=O)N1c2ccccc2NC2=C(C(=O)CC(C)(C)C2)C1c1ccc([N+](=O)[O-])o1` (stereo not drawn)?
mHTT-CaM PPI inh: inactive; Pf apPOL block: inactive

Results for CCc1ccccc1NC(=O)C1CC(c2ccccc2F)=NO1 (stereo not drawn) ?
mHTT-CaM PPI inh: inactive; Pf apPOL block: inactive

What do the screens show for `CCNC(=O)c1cncc(-c2cccc(F)c2)c1`?
mHTT-CaM PPI inh: inactive; Pf apPOL block: inactive

Results for CNC(=O)CSc1ncc(-c2ccc(Br)cc2)n1Cc1ccccc1 ?
mHTT-CaM PPI inh: 69.1; Pf apPOL block: inactive

Results for Fc1ccc(Cn2cnc3ccccc32)cc1 ?
mHTT-CaM PPI inh: inactive; Pf apPOL block: inactive

Results for Cc1ccc(C2CC(c3ccccc3)n3ncnc3N2)cc1 (stereo not drawn) ?
mHTT-CaM PPI inh: inactive; Pf apPOL block: inactive

Results for O=C(CSc1ccccn1)c1ccc2c(c1)OCO2 ?
mHTT-CaM PPI inh: inactive; Pf apPOL block: inactive

What do the screens show for `COc1cc(/C=C2\Sc3ccccc3C2=O)cc(Br)c1O`?
mHTT-CaM PPI inh: 59; Pf apPOL block: inactive

How did COc1ccc(C2C(C(=O)Nc3cc(C)ccc3OC)CCC(=O)N2c2ccc(OC)cc2)cc1 (stereo not drawn) do in these assays?
mHTT-CaM PPI inh: 56; Pf apPOL block: inactive

How did COc1ccc(Oc2ccc(C(F)(F)F)cc2NC(=O)c2ccc(OC)cc2)cc1 do in these assays?
Pf apPOL block: inactive

How did OC(CN1c2ccccc2Sc2ccccc21)Cn1cnc(-c2ccccc2)c1-c1ccccc1 (stereo not drawn) do in these assays?
mHTT-CaM PPI inh: 100

How did COc1cc(O)c(C(CCN2CCN(c3ccccc3)CC2)c2cc(OC)c(OC)c(OC)c2)c(OC)c1 (stereo not drawn) do in these assays?
mHTT-CaM PPI inh: 100.5; Pf apPOL block: inactive

What do the screens show for `O=C(Nc1nc(-c2ccc(Br)cc2)cs1)c1ncn[nH]1`?
mHTT-CaM PPI inh: 100; Pf apPOL block: inactive

What do the screens show for `O=C1C(=O)N(Cc2cccc(C(F)(F)F)c2)c2ccccc21`?
mHTT-CaM PPI inh: inactive; Pf apPOL block: inactive

How did Cc1cc2oc(=O)cc(-c3cc4ccccc4o3)c2cc1O do in these assays?
mHTT-CaM PPI inh: inactive; Pf apPOL block: inactive

What do the screens show for `CCN(CCCNC(=O)c1cn(C)c(=O)c2c1c1ccccc1n2C)c1cccc(C)c1`?
mHTT-CaM PPI inh: inactive; Pf apPOL block: inactive

What do the screens show for `O=C(CN1C(=O)C(c2ccccc2)=NC12CCCCCC2)Nc1ccc2c(c1)OCCO2`?
mHTT-CaM PPI inh: inactive; Pf apPOL block: inactive

What do the screens show for `CCN1c2cc(F)ccc2C(=O)NC12CCN(C(=O)c1ccccc1OC)CC2`?
mHTT-CaM PPI inh: inactive; Pf apPOL block: inactive

How did CN1CCCN(Cc2cccc(Oc3ccccc3)c2)CC1 do in these assays?
mHTT-CaM PPI inh: inactive; Pf apPOL block: inactive

How did CC(C)OCCCN1C(=O)CN(C2CCCCC2)C(=O)C1c1cccnc1 (stereo not drawn) do in these assays?
mHTT-CaM PPI inh: inactive; Pf apPOL block: inactive

Results for COc1cccc(NC2=CC(=O)CC(c3ccccc3)C2)c1 (stereo not drawn) ?
mHTT-CaM PPI inh: inactive; Pf apPOL block: inactive

How did CCC1(CC)OC(c2ccc([N+](=O)[O-])cc2)Nc2ccccc21 (stereo not drawn) do in these assays?
mHTT-CaM PPI inh: inactive; Pf apPOL block: inactive

What do the screens show for `N#CC1=C(N)NC(SCC(=O)Nc2ccc(Br)cc2)=C(C#N)C12CCCCC2`?
mHTT-CaM PPI inh: 83.3; Pf apPOL block: inactive
